Screening results from PubChem.
Sampled rows, rich in hits. Any-hit rate of the full collection: about 4.1%.
rCAG binder-1 – molecules binding r(CAG) RNA repeats; 1.3% of 370,000 active; r(CAG) RNA repeat, TO-PRO-1 dye displacement fluorescence; inhibition, % at 3 µM;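 active = inhibition above the plate cutoff, the mean of all test compounds on that plate plus 3 SD, cut at about 35% in these data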;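 note: 0% = DMSO alone and 100% = 100 µM mitoxantrone as full dye displacement; higher means more dye released from RNA so lower well fluorescence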
MBD2 inh – MBD2-methylated oligo binding inhibition; TR-FRET, MBD2 binding to methylated oligonucleotide; Q9UBB5; inhibition, % at 4.4 µM; 0.31% of 370,000 active; AID 686964; in the data active = inhibition above about 13%
UHRF1 binding – human UHRF1 methylated DNA binding inhibitors. Q96T88. UHRF1 binding to methylated oligo, TR-FRET. inhibition, % at 4.4 µM. 0.75% of 370,000 active. AID 687016; in the data active = inhibition above about 21%;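 note: UHRF1 SRA domain binding a hemimethylated CpG hairpin DNA probe; 0% = median of test compound wells and 100% = reference inhibitor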
PRMT1 FP inh – PRMT1 (human) inhibition, primary screen; Q99873; AID 652257; inhibition, % at 2.79 µM; recombinant PRMT1, activity-based probe fluorescence polarization; 1.3% of 370,000 active;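 active = inhibition above about 21% made by adding two undisclosed values, limit read from the data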
Target sequence (Q99873 whole entry, looked up): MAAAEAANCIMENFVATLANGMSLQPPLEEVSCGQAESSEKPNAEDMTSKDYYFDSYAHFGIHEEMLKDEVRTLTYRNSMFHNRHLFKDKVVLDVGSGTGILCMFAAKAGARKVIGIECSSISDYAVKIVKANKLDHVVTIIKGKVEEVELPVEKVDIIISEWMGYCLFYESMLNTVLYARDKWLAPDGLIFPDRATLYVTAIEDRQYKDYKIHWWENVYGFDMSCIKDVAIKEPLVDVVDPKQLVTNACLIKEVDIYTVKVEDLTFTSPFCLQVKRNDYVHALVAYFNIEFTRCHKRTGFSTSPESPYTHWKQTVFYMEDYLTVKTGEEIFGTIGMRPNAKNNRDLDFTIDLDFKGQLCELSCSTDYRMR
ABHD5-PLIN5 inh – ABHD5-PLIN5 protein interaction inhibition | Q00G26+Q8WTS1 | Split G. princeps luciferase complementation, luminescence, 4 h | inhibition, % at 4 µM | 0.78% of 360,000 active | AID 602281;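 active = inhibition above the mean inhibition across every tested compound plus 3 SD, cut at about 22% in these data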;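 note: 0% = DMSO only wells and the 100% control is not disclosed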
LEDGF integ inh – blocks HIV-1 LEDGF/p75-dependent DNA integration. 0.64% of 370,000 active. inhibition, % at 3.7 µM. TR-FRET IN-LEDGF/p75 DNA integration, Eu/Cy5. AID 743269;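 active = inhibition above the screen-wide mean plus 3 SD, cut at about 13% in these data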;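 note: signal is the Cy5 over europium emission ratio at 671 and 618 nm; 0% = plate median of compound wells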
rCAG binder conf – r(CAG) RNA repeat binding, confirmation | AID 652065 | shares compounds with rCAG binder-1 | TO-PRO-1 dye displacement fluorescence | inhibition, % at 3 µM | 70% of 4,300 active;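 active = inhibition above a per-plate cutoff, the mean inhibition of sample wells plus 3 SD, cut at about 35% in these data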;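 note: loss of TO-PRO-1 fluorescence as compound displaces dye from 1x1 AA loop RNA; 0% = DMSO only wells and 100% = 100 µM mitoxantrone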
dCAG dye counter – DNA CAG dye complex inhibition counter-screen; AID 652068; d(CAG) DNA oligo TO-PRO-1 dye displacement, fluorescence; inhibition, % at 3 µM; shares compounds with rCAG binder-1; 94% of 4,300 active;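 active = inhibition above its plate's cutoff, the mean test-well inhibition plus 3 SD, cut at about 4.8% in these data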;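 note: 0% = DNA dye mix with DMSO and 100% = 100 µM mitoxantrone; hits displace the dye from DNA and so lower well fluorescence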
dCAG dye DR – disrupts DNA CAG TO-PRO-1 complex in dose response; DNA CAG/GTC duplex TO-PRO-1 dye displacement fluorescence; 20% of 250 active; IC50, µM; shares compounds with rCAG binder-1; in the data active = IC50 below about 10 µM
dCAG TOPRO ctr – DNA CAG dye complex inhibition, late stage dose response; shares compounds with rCAG binder-1; AID 720649; d(CAG) DNA duplex TO-PRO-1 dye displacement, fluorescence; 80% of 30 active; IC50, µM
rCAG binder-2 – r(CAG) repeat RNA binding, TO-PRO-1 displacement; shares compounds with rCAG binder-1; r(CAG) RNA TO-PRO-1 dye displacement, fluorescence; IC50, µM; 100% of 30 active; AID 720651
* = called active by the depositor; i = inactive; . = no result shown. Unless noted, the rule behind the calls is not given here.

SMILES	rCAG binder-1	MBD2 inh	UHRF1 binding	PRMT1 FP inh	ABHD5-PLIN5 inh	LEDGF integ inh	rCAG binder conf	dCAG dye counter	others
NNc1n[nH]c(=S)n1N	-3.1	0.8	0.8	16.4	-25.6	-2.6	.	.
Cc1ccsc1/C=C1\C(=O)NC(=S)N(C)C1=O	9.1	-0.8	-1.2	5.8	5.3	0.7	.	.
Nc1c2c(nc3sc4c(c13)CCCC4)CCCCC2	-0.1	0.4	0.0	0.0	-0.7	0.8	.	.
C/C(=N\NC(=O)c1ccccc1O)c1c(O)n(C2CCCCC2)c(=O)[nH]c1=O	82.8*	8.4	6.8	11.2	0.6	-3.8	76.9*	34.5*	dCAG dye DR=3.09*;dCAG TOPRO ctr=2.03*;rCAG binder-2=0.817*
C[C@]12CC[C@H](O)C[C@H]1CC[C@@H]1[C@@H]2CC[C@]2(C)[C@@H](C3=CC(=O)OC3)CC[C@]12O	0.4	3.9	-0.8	-1.5	6.8	-0.8	.	.
Cc1ccccc1-n1c(O)c(/C=N/NC(=O)c2ccccc2O)c(=O)[nH]c1=S	56.2*	0.7	-1.6	-0.7	6.2	-4.7	35.0*	9.0*
O=C1NC(=O)N(Cc2ccc(F)cc2)C(=O)/C1=C/c1cccs1	20.6	-0.6	-0.4	18.8	1.1	-3.2	.	.
N#CCC[C@@H]1CC[C@]2(CCCN(Cc3ccccn3)C2)O1	-0.9	-4.8	4.8	3.7	.	-0.1	.	.
Cc1cc(/C=C2\C(=O)NC(=O)N(Cc3ccccc3Cl)C2=O)c(C)n1-c1ccc(C(=O)O)cc1	38.6*	9.8	22.1*	11.7	-10.8	9.8	58.8*	18.0*
C=C1[C@@H](C)C2[C@H](Cc3ccccc3)NC(=O)[C@]23[C@H](OC(C)=O)/C=C/[C@@](C)(O)C(=O)[C@@H](C)C/C=C/[C@H]3[C@@H]1O (stereo not given in full)	-1.2	-2.7	-1.1	-6.4	.	3.5	.	.
c1ccc(-c2nc3ccccc3nc2-c2ccc(CN3CCC(n4nnc5ccccc54)CC3)cc2)cc1	8.5	3.9	11.1	-1.9	.	3.2	.	.
Cc1ccc(-n2c(=S)[nH]c3ccccc3c2=O)cc1F	36.2*	-0.5	-1.0	-1.4	-9.8	2.1	34.2	8.9*
COc1cc(C2c3cc4c(c(O)c3CC3COC(=O)C32)OCO4)cc(OC)c1OC (stereo not given)	0.9	6.9	1.2	0.6	-3.7	-1.3	.	.
COC(=O)C1=C(c2ccc(OC(F)(F)F)cc2)C[C@@H]2CC[C@H]1N2C(=O)NCCOc1ccccc1Cl	-3.2	2.1	1.6	2.7	-2.6	-0.2	.	.
CC1(C)C(C(=O)N2CCN(c3ccc(Cl)cc3)CC2)C1(C)C	-8.6	-2.4	-1.1	-0.1	-2.4	-5.3	.	.
CNc1ccc2oc(C[C@H]3O[C@@]4(CC[C@H]3C)O[C@H]([C@H](C)C(=O)c3ccc[nH]3)[C@H](C)C[C@H]4C)nc2c1C(=O)O	78.5*	-3.5	-4.7	25.6*	-23.1	10.7	38.3*	7.3*
CCOc1cc(C2C(C#N)=C(N)Oc3c2c(=O)oc2ccccc32)ccc1OC(=O)c1cccs1 (stereo not given)	46.5*	7.8	-0.5	4.8	-2.7	0.5	30.4	15.1*
O=C(N/N=C/c1c(O)n(CCC2=CCCCC2)c(=S)[nH]c1=O)c1ccccc1	69.6*	-5.8	-4.6	-1.9	0.2	1.0	73.5*	32.3*	dCAG dye DR=i;dCAG TOPRO ctr=2.21*;rCAG binder-2=0.987*
